{"source": "PubChem BioAssay (NCI)", "note": "Compounds without any hit were thinned out: in the full panel of roughly 83,000, 20% have a hit.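 Treatment: one concentration, 48 hours, 96-well format. Scoring: percent growth, with anything below 10 considered active.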 A number with no mark means an inactive call. Active and inactive are the calls of the source."}
{"test_system": "HL-60(TB) leukemia", "assay": "NCI-60 one-dose screen, 48 h (100 = growth as untreated, 0 = no growth, -100 = all killed)", "details": "10 µM unless noted"}
{"smiles": "CSc1nc2sc3cc(Cl)c(Cl)cc3n2c(=N)c1C#N", "growth": "110%"}
{"smiles": "COC(c1ccccc1)(c1ccccc1)c1ccccc1", "growth": "111%"}
{"smiles": "C=C(CN=[N+]=[N-])[C@@H]1CC[C@]2(C)[C@H](CC[C@@H]3[C@H]4[C@H]5OC(=O)[C@@]4(CCC5(C)C)CC[C@]32C)[C@@]1(C)CCC#N", "growth": "22.7% [100 µM]"}
{"smiles": "O=C(CNc1nnc(-c2ccc(Cl)cc2)o1)Nc1ccc(-c2nc3ccccc3s2)cc1", "growth": "93.7%"}
{"smiles": "Nc1nc(N)c(N=Nc2ccc(C(=O)O)cc2)c(N)n1", "growth": "90%"}
{"smiles": "O=C1CCC(C(=O)NCCNCCNC(=O)C2CCC(=O)N2)N1", "note": "(stereo not given)", "growth": "89.2%"}
{"smiles": "OC(COCc1ccccc1)COCc1ccccc1", "growth": "91.8%"}
{"smiles": "O=C(COc1cccc(/C=C2\\Oc3ccc4ccccc4c3C2=O)c1)c1ccc([N+](=O)[O-])cc1", "growth": "94.8%"}
{"smiles": "C=CC1=NC(C)(C)CC(C)O1", "note": "(stereo not given)", "growth": "96.7%"}
{"smiles": "CCOC(=O)C1=CSC2=NC3=C(CCC/C3=C\\c3cc(OC)c(OC)c(OC)c3)C(c3cc(OC)c(OC)c(OC)c3)N12", "note": "(stereo not given)", "growth": "51.5%"}
{"smiles": "Cc1ccc(/C(CS(=O)(=O)c2ccc(C)cc2)=N\\O)cc1", "growth": "99%"}
{"smiles": "CCCCCCCC/C=C\\CCCCCCCCOc1ccccc1CC(=O)NCC[N+](C)(C)C", "growth": "67%"}
{"smiles": "C#CC#CC#CC#CC#CC#CC#CC#CC[C@H]1OC[C@H](COC(=O)O[C@@H](C(=O)O[C@H]2C[C@@]3(O)[C@@H](OC(=O)c4ccccc4)[C@@H]4[C@]5(OC(C)=O)CO[C@@H]5C[C@H](O)[C@@]4(C)C(=O)[C@H](OC(C)=O)C(=C2C)C3(C)C)[C@@H](NC(=O)c2ccccc2)c2ccccc2)O1", "growth": "11.3%"}
{"smiles": "CCOC(=O)C1=C(CC(O)c2ccc(OC)cc2OC)NC(=O)NC1c1ccccc1", "note": "(stereo not given)", "growth": "-33.9% (active)"}
{"smiles": "CCCCCCN(CCCCCC)CCC(O)c1ccc2ccccc2c1", "note": "(stereo not given)", "growth": "42.4%"}
{"smiles": "Cc1nc2ccccc2c(N)c1-c1cc(C)c2c(C)nc3ccccc3c2n1", "growth": "-66.5% (active)"}
{"smiles": "CNC(=O)c1c(I)c(NC(C)=O)c(I)c(C(=O)O)c1I", "growth": "122%"}
{"smiles": "CC1=NOCC(=O)N1", "growth": "104%"}
{"smiles": "CCN1CCN(c2nc(C)cc(NCc3cc(Nc4ccnc5cc(Cl)ccc45)ccc3F)n2)CC1", "growth": "-7.3% (active)"}
{"smiles": "O=C(Nc1ccc(F)cc1)Nc1ccc(Cl)c([N+](=O)[O-])c1", "growth": "-15.6% (active)"}
{"smiles": "CCC12CCC3c4ccc(O)cc4CCC3C1CC(O)C2O", "note": "(stereo not given)", "growth": "63.1%"}
{"smiles": "COc1cc(N)c2ncccc2c1Cl", "growth": "85.6%"}
{"smiles": "O=C1c2cc3c(cc2-c2c1c1cc(Cl)c(Cl)cc1c(=O)n2CCCn1ccnc1)OCO3", "growth": "-19.4% (active)"}
{"smiles": "O=C(NCc1cn(Cc2cccc(Oc3ccccc3)c2)nn1)c1cccnc1NCc1ccc(Cl)cc1", "growth": "3.88% (active)"}
{"smiles": "O=C1Nc2ccccc2C2c3cccn3-c3ccccc3N12", "note": "(stereo not given)", "growth": "86.1%"}
{"smiles": "O=C1CCC(c2c(O)cc(O)c3c(=O)c(O)c(-c4ccc(O)c(O)c4)oc23)N1", "note": "(stereo not given)", "growth": "87%"}
{"smiles": "Cc1cc(N2CCN(c3ccnc4cc(Cl)ccc34)CC2)nc(NC2CCCCC2)n1", "growth": "-54.1% (active)"}
{"smiles": "CCCCC(CCCCCC(CCCC)C1NC(C)Cc2cc(OC)c(OC)cc21)C1NC(C)Cc2cc(OC)c(OC)cc21", "note": "(stereo not given)", "growth": "-79.7% (active)"}
{"smiles": "COc1cc(Nc2nc3ccccc3cc2C(=O)Nc2ccc(F)c(F)c2)cc(OC)c1OC", "growth": "19.8%"}
{"smiles": "CCCCCCCCCCCCCCCCCCSC1=CC(=O)C(OC)=C(OC)C1=O", "growth": "66.9%"}
{"smiles": "COc1cc(OC)c(/C=C/C(=O)c2c(N)cc(OC)cc2OC)c(OC)c1", "growth": "12.7%"}
{"smiles": "COc1ccc(NS(=O)(=O)c2ccc(-c3cnc(C4CC4)o3)cc2)cc1", "growth": "76.3%"}
{"smiles": "CC(C)CC(NC(=O)CN(Cc1ccccc1)S(C)(=O)=O)C(=O)O", "note": "(stereo not given)", "growth": "94.8%"}
{"smiles": "Clc1ccc([I+]c2ccc(Cl)cc2Cl)c(Cl)c1", "growth": "-38.3% (active)"}
{"smiles": "Cc1ccc(C)n1-c1ccccc1-n1c(C)ccc1C", "growth": "82.2%"}
{"smiles": "CC1(C)[C@@H](O)CC[C@]2(C)[C@H]3CC[C@@H]4[C@H]5[C@H](c6cn(-c7ccccc7)nn6)CC[C@]5(CO)CC[C@@]4(C)[C@]3(C)CC[C@@H]12", "growth": "74.8%"}
{"smiles": "CCc1c(C(=O)Nc2ccc3ccccc3c2)[nH]c(C)c1C(C)=O", "growth": "99.7%"}
{"smiles": "Nc1nc(Nc2ccccc2SSc2ccccc2Nc2nc(N)nc(-c3cccc(Cl)c3)n2)nc(-c2cccc(Cl)c2)n1", "growth": "99.3%"}
{"smiles": "CNc1ccc(NC)c2c1C(=O)c1ccccc1C2=O", "growth": "87.3%"}
{"smiles": "CS(=O)(=O)N(c1cc(-c2ccc3ncnc(Nc4cccc(Cl)c4)c3c2)cnc1Cl)S(C)(=O)=O", "growth": "8.46% (active)"}
